Test results published in PubChem BioAssay (NCI).
This is part of a sample that, as a whole, favours compounds with a hit. Of some 83,000 tested, about 20% had one in any assay.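 How to read the values: 0–100, growth inhibition (40 = 60% inhibited); 0, no net growth; -100 to 0, cell death (-40 = 40% of starting cells died; -100 = all dead).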 Values without a mark were called inactive. Active and inactive are the calls of the source. How the source made its calls: active means growth percent below 10; inactive means the rest.

What was measured:
Test in all cases: NCI-60 one-dose screen, 48 h (100 = growth as untreated, 0 = no growth, -100 = all killed)
[1] = test system: SR leukemia; conditions: 10 µM unless noted
[2] = test system: OVCAR-8 ovarian; conditions: 10 µM unless noted
[3] = test system: IGROV1 ovarian; conditions: 10 µM unless noted
[4] = test system: OVCAR-3 ovarian; conditions: 10 µM unless noted
[5] = test system: HS 578T breast; conditions: 10 µM unless noted
[6] = test system: BT-549 breast; conditions: 10 µM unless noted
[7] = test system: MDA-MB-435 melanoma; conditions: 10 µM unless noted
[8] = test system: SW-620 colon; conditions: 10 µM unless noted
[9] = test system: MCF7 breast; conditions: 10 µM unless noted
[10] = test system: HCT-116 colon; conditions: 10 µM unless noted
[11] = test system: HCC-2998 colon; conditions: 10 µM unless noted
[12] = test system: T-47D breast; conditions: 10 µM
[13] = test system: RPMI-8226 leukemia; conditions: 10 µM
[14] = test system: OVCAR-5 ovarian; conditions: 10 µM unless noted
[15] = test system: OVCAR-4 ovarian; conditions: 10 µM unless noted
[16] = test system: SK-OV-3 ovarian; conditions: 10 µM
[17] = test system: KM12 colon; conditions: 10 µM unless noted
[18] = test system: NCI/ADR-RES ovarian; conditions: 10 µM unless noted

Compound | growth [1] | growth [2] | growth [3] | growth [4] | growth [5] | growth [6] | growth [7] | growth [8] | growth [9] | growth [10] | growth [11] | growth [12] | growth [13] | growth [14] | growth [15] | growth [16] | growth [17] | growth [18]
O=c1[nH]c(=O)n(Cc2ccc(F)cc2)cc1F | 93.5% [50 µM] | 94.2% [50 µM] | 108% [50 µM] | 116% [50 µM] | 104% [50 µM] | 102% [50 µM] | 104% [50 µM] | 105% [50 µM] | 96.3% [50 µM] | 112% [50 µM] | 112% [50 µM] |  |  |  |  |  |  | 
Cc1ccc(C(=O)O[C@H](C(=O)O)[C@H](OC(=O)c2ccc(C)cc2)C(=O)O)cc1 | 87.5% |  |  |  |  |  |  |  |  |  |  | 93.6% |  |  |  |  |  | 
NC1=NC(c2ccccc2OS(=O)(=O)c2ccc(Br)cc2)n2c(nc3ccccc32)N1 (stereo not given) |  | 88.3% | 81.8% | 94.6% | 101% |  | 73.1% | 96% | 77.3% |  |  | 81.2% | 69.8% | 99% | 110% | 105% | 100% | 
COc1cc(-c2nc(Nc3nc4ccccc4[nH]3)nc(N)c2C#N)cc(OC)c1OC |  | 79.6% | 43% | 15.1% |  | 71.3% | 14.5% |  | 30.9% | 43.3% | 81.2% | 57.8% | 69.8% | 101% | 72.8% | 52.6% | 36.6% | 97.9%
Cc1cc(=O)oc2c1ccc1oc(C(=O)c3ccccc3)c(C)c12 |  | 76.2% | 102% | 85.6% | 103% | 101% | 95.8% | 92.2% | 69.4% | 83.5% |  | 76.3% | 69.5% | 104% | 66.8% | 109% | 73.2% | 83.3%
Nc1ccccc1-c1n[nH]c(=O)[nH]c1=O |  | 105% | 108% | 118% | 92.7% | 111% | 100% | 101% | 102% | 93.3% | 101% | 114% | 105% | 109% | 94.3% | 108% | 107% | 102%
CC1=CN2C(=NC3=C(CCCC/C3=C\c3ccccc3)C2c2ccccc2)S1 (stereo not given) |  | 102% | 97.9% | 110% | 92.8% | 108% | 99.6% | 103% | 94.6% | 97.6% | 103% | 91% | 112% | 106% | 95.8% | 88.5% | 100% | 100%
c1ccc2cc(Cn3c(-c4ccc5ccccc5c4)[n+](Cc4ccc5ccccc5c4)c4ccccc43)ccc2c1 | -27.8% (active) | -62.9% (active) | -74% (active) | -96% (active) | -58.9% (active) | -46.5% (active) | -80.4% (active) | -85% (active) | -70.1% (active) | -61% (active) | -88.7% (active) |  |  |  | -17.2% (active) |  | -90.6% (active) | 31.2%
CON=C1C[C@]2(C[C@@H]3C[C@@H](C/C=C(\C)C[C@@H](C)/C=C/C=C4\CO[C@@H]5[C@H](O)C(C)=C[C@@H](C(=O)O3)[C@]45O)O2)O[C@H](/C(C)=C/C(C)C)[C@H]1C |  | 66.4% | 28.1% | 1.95% (active) | 60.2% | 89.2% | 43.7% | 34.5% | 42% | 17.8% | 48.7% | 29.7% | 43.7% | 70.1% | 57.2% | 95.2% | 33.4% | 64.8%
COc1ccc(OC2=C(C#N)C(=N)N3c4ccccc4Sc4ccccc4C3N2)cc1 (stereo not given) |  | 102% | 63% | 92.1% |  | 96.9% |  |  | 95.6% | 103% | 95.2% | 87% | 88% | 102% | 112% | 79.3% |  | 85.2%
O=C1/C(=C/c2ccc(Cl)cc2)N=C(c2ccccc2)N1CCc1cccs1 |  | 36.1% | 55.3% | 79.9% | 67.7% | 59.8% | 53.2% | 51.3% | 15.7% | 28.5% | 25.4% | 97.7% | 76.1% | 30.5% | 62.1% | 105% | 99.2% | 56.7%
C=C1CC[C@@H]2[C@@](C)(CCC[C@]2(C)C(=O)O)[C@@H]1CC[C@H](CO)CCO |  | 104% | 99% | 76.4% | 107% |  | 109% | 114% | 101% | 107% | 108% | 90.5% | 113% | 108% | 99% | 102% | 102% | 104%
O=C1CN2CCC1C/C2=C\c1ccnc2c(Cl)cccc12 (stereo not given) |  | 99.4% | 95.3% | 123% | 219% | 108% | 101% | 101% | 45.7% | 98.5% | 102% | 93.6% | 62.2% | 103% | 93.6% | 94.1% | 101% | 101%
CCN1CCN(C(=S)SCC(=O)Nc2nc3ccc(OC)cc3s2)CC1 |  | 103% |  | 101% | 106% | 89.5% | 107% | 110% | 96.3% | 95.8% |  | 86.6% | 98% | 98.8% | 93.3% | 112% | 90.6% | 99.6%
COc1nc2c(cc1S(=O)(=O)c1ccccc1)CCc1c-2cnn1-c1ccccc1 |  | 76.4% | 79.6% | 88.9% | 85.2% | 78.7% | 69.3% | 89.9% | 75.5% | 72.4% | 98.1% | 40.4% | 62.6% | 81.1% | 76.7% | 87.2% | 100% | 80.8%
Nc1nc(-c2ccnc(Cl)c2)nn1-c1nc2ccccc2s1 | 120% | 102% | 99.1% | 114% | 96.8% | 106% | 107% |  | 97.2% | 107% | 104% |  |  |  | 102% |  | 101% | 104%
Clc1ccc(C2=Nc3cccc4cccc(c34)N2)cc1Cl |  | 97.7% | 71.8% | 86% |  | 74.2% | 114% | 99% | 50.2% | 93% | 104% | 42.2% | 56.8% | 126% | 32.6% | 98.1% | 99.9% | 95.8%
COc1cccc(OC(=O)c2ccccc2)c1OC(=O)c1ccccc1 |  | 91.6% |  | 68.5% | 86.9% | 83.4% | -16.4% (active) | 40.1% | 47.4% | 51.3% |  | 80.2% | 68.6% | 99.4% | 100% | 90.4% |  | 9.73% (active)
